Inconclusive results are not listed. Active and inactive are the calls of the source. Calls follow the shape of the dose curve; as a rule, active = well fitted inhibition curve with a large enough effect; inconclusive = small, poorly fitted or top-dose-only effect, or effect the other way; inactive = flat fitted curve, though single readings scatter.
Experiment: VP16 selectivity assay for inhibitors of ROR gamma transcriptional activity
From the text: NIH Molecular Libraries Probe Production Network [MLPCN] NIH Chemical Genomics Center [NCGC] MLPCN Grant: R03 DA026211-01 Assay Provider: Dan Littman, New York University Assay Overview: The retinoic acid-related orphan receptor (ROR) gamma is a transcription factor that has a central role in the differentiation of Th17 cells, a subset of T helper cells that secrete the inflammatory cytokines IL-17, IL-17F, and IL-22. Th17 cells have been implicated in graft versus host disease, autoimmune disease and asthma. ROR gamma is induced in naive T helper cells in the presence of TGF-beta combined with IL-6, IL-21, or IL-23, and thereafter directs the expression of the Th17 lineage cytokines. […] Small molecule inhibitors that inhibit components common to the RORgt and VP16 assays, such as the Gal4 DNA binding domain or the UAS luciferase reporter, will be active in both assays and thus scored as nonspecific.
Assay Protocol Summary: For screening, 600 cells in 4 uL/well were dispensed into white solid 1536-well plates (Grenier) using a solenoid-based dispenser. […] After addition of 1.5 uL Photinus luciferase detection reagent, the plates were incubated 10 min at ambient temperature and then read by an ViewLux (Perkin Elmer) to detect luminescence.

Compound	outcome
CC1OC(O[C@@H]2C(O)CC(O[C@@H]3C(O)C[C@@H](OC4CC[C@@]5(C)C6CC[C@]7(C)C(C8=CC(=O)OC8)C(O)C[C@@]7(O)[C@H]6CC[C@@H]5C4)OC3C)OC2C)CC(O)C1O (some centres not stated)	inactive
CO[C@H]1[C@@H](O)CC(OC2[C@@H](O)CC(OC3[C@@H](O)C[C@H](OC4CC[C@@]5(C)C(CCC6C5CC(O)[C@]5(C)[C@H](C7=CC(=O)OC7)CCC65O)C4)O[C@@H]3C)O[C@@H]2C)O[C@@H]1C (some centres not stated)	inactive

Reference: PubChem BioAssay AID489036 (National Center for Advancing Translational Sciences (NCATS), 2010)
